Laboratory results published in PubChem BioAssay AID1159554 (Broad Institute, 2015).
Several values for one entry are separate records, joined by “and”; a condition that tells them apart may be missing. Identical values can stand only once. Hit rate of the full screen: of about 94,000 compounds, about 2,100 (2.2%) were called active. The list comes from a sample in which actives are over-represented; it also holds similar structures and randomly drawn compounds. Values without a mark were called inactive. No stated cut-off is given here; in the data, active means activity change below about -80%; inconclusive means no clear call, values can overlap the other calls; inactive means above that.

Assay: P. falciparum Dd2 growth inhibitors, primary screen, SYBR Green fluorescence, single dose replicates (AID 1159554)
Conditions: 72 h, at 10 µM, active compounds read low

SMILES	activity change
C[C@@H]1CCCCO[C@H](CN(C)C(=O)Nc2ccc(C(F)(F)F)cc2)[C@@H](C)CN([C@@H](C)CO)C(=O)c2cc(NC(=O)Nc3cccc4ccccc34)ccc2O1	-88.3% (active)
Cc1ccc(-c2ccccc2[C@H]2[C@@H](C#N)N(c3ncc(-c4ccccc4)s3)[C@@H]2CO)cc1	-65.2%
O=C(NC1CCCCC1)N[C@H]1CC[C@H](CCNS(=O)(=O)c2ccc(F)cc2)O[C@H]1CO	24.8%
C[C@@H]1CN([C@H](C)CO)S(=O)(=O)c2ccc(C3=CCCC3)cc2O[C@H]1CN(C)C(=O)Nc1ccc2c(c1)OCO2	-57.4%
CC(C)NC(=O)N[C@H]1C=C[C@H](CC(=O)NCCN2CCCC2)O[C@@H]1CO	9.57%
CCCNC(=O)N1[C@H](CO)[C@H](c2ccccc2)[C@H]1CNC(=O)C1CCCCC1	6.57%
C[C@H](CO)N1C[C@H](C)[C@H](CN(C)Cc2ccc(C(=O)Nc3ccccc3N)cc2)Oc2c(NC(=O)Nc3ccccc3)cccc2C1=O	-80.2% (active)
COc1ccc2c3c([nH]c2c1)[C@H](CO)N(Cc1ccccc1Cl)CC31CN(C(=O)C2CC2)C1	-92.3% (active)
COc1ccccc1-c1ccc2c(c1)O[C@H](CN(C)S(=O)(=O)c1ccc(C)cc1)[C@@H](C)CN([C@H](C)CO)S2(=O)=O	-80.6% (active)
Cc1ccc(S(=O)(=O)Nc2ccc3c(c2)C(=O)N([C@H](C)CO)C[C@H](C)[C@H](CN(C)C(=O)Nc2ccc4c(c2)OCO4)OCCCC[C@@H](C)O3)cc1	4.19%
CCC(=O)Nc1ccc2c(c1)OC[C@H](C)N(C(=O)Cc1cccnc1)C[C@@H](C)[C@@H](OC)CN(C)C2=O	8.05%
COc1cccc(NC(=O)C[C@H]2CC[C@@H]3[C@@H](COc4ccc(NC(=O)C5CCOCC5)cc4C(=O)N3C)O2)c1	15.2%
O=C(c1cccc(F)c1)N1C[C@H]2[C@@H](c3ccccc31)[C@@H](CO)N2C(=O)Cc1ccccc1	0.269%
CCC(=O)N(C)C[C@H]1Oc2cc(-c3cccc(C#N)c3)ccc2S(=O)(=O)N([C@@H](C)CO)C[C@@H]1C	7.55%
CCCC#Cc1cnc2c(c1)C(=O)N([C@@H](C)CO)C[C@@H](C)[C@@H](CN(C)C(=O)c1ccccc1)O2	-15.9%
C[C@@H]1CN([C@H](C)CO)C(=O)c2cc(Br)cnc2O[C@@H]1CN(C)Cc1cncnc1	25.3%
CCCNC(=O)N1CC2(CCN(Cc3ccc(F)cc3)CC2)c2c([nH]c3cc(OC)ccc23)[C@@H]1CO	-77.7%
C[C@@H]1CCCCO[C@@H](CN(C)S(=O)(=O)c2ccc(Cl)cc2)[C@H](C)CN([C@@H](C)CO)C(=O)c2cc(NC(=O)Cc3ccccc3)ccc2O1	-69%
O=C(c1ccccn1)N1CC(=O)N2[C@H](CO)[C@H](c3ccc(C#CCc4ccccc4)cc3)[C@H]2C1	-46.8%
CC(C)NC(=O)N[C@H]1CC[C@H](CC(=O)N2CCCCC2)O[C@@H]1CO	36.7%
CCNC(=O)C[C@@H]1CC[C@@H]2[C@@H](COc3ccc(NC(=O)c4cccc(C(F)(F)F)c4)cc3C(=O)N2C)O1	-22.5%
O=C(CC1CC1)N[C@@H]1C[C@@H]2O[C@H](CO)CC[C@@H]2O[C@@H]1CCc1ccc(C#Cc2ccccc2)cc1	-36.1%
COc1ccc2c3c([nH]c2c1)[C@@H](CO)N(Cc1cc(F)ccc1F)CC31CCN(C(=O)C2CCC2)CC1	-88% (active)

SMILES	activity change
CCS(=O)(=O)N1CCC2(CC1)CN(Cc1ccc3c(c1)OCO3)[C@H](CO)c1[nH]c3cc(OC)ccc3c12	-89.1% (active)
C[C@H](O)C#Cc1ccc2c(c1)O[C@H](CN(C)C(=O)C1CC1)[C@@H](C)CN([C@H](C)CO)S2(=O)=O	46.3%
CCCC(=O)N1CCC2(CC1)CN(C(=O)C1CCCCC1)[C@@H](CO)c1[nH]c3cc(OC)ccc3c12	-78%
C[C@@H]1CN([C@@H](C)CO)S(=O)(=O)c2ccc(/C=C/c3ccccc3)cc2O[C@H]1CN(C)Cc1cccnc1	-90.5% (active)
CNC(=O)C[C@H]1CC[C@H]2[C@H](COc3ccc(NC(=O)c4cccc(F)c4)cc3C(=O)N2C)O1	1.45% and 0.97%
C[C@H](CO)N1C[C@H](C)[C@@H](CN(C)C(=O)Cc2ccccn2)Oc2cc(-c3cccc(C(=O)N(C)C)c3)ccc2S1(=O)=O	-3.07%
CCC(=O)N1C[C@@H](C)[C@H](OC)CN(C)C(=O)c2ccc(NC(=O)C3CCOCC3)cc2OC[C@@H]1C	-9.88%
C[C@H](CO)N1C[C@H](C)[C@@H](CN(C)Cc2ccc(C(=O)Nc3ccccc3N)cc2)Oc2c(NC(=O)C3CC3)cccc2C1=O	-57.7%
C[C@H]1CN([C@@H](C)CO)S(=O)(=O)c2ccc(C#Cc3ccccc3F)cc2O[C@@H]1CN(C)C(=O)c1ccc2c(c1)OCO2	-86.6% (active)
C[C@@H]1CN([C@@H](C)CO)C(=O)Cc2cc(NC(=O)CCCN(C)C)ccc2O[C@@H]1CN(C)Cc1ccc(-c2ccccc2)cc1	-71.2%
CC(C)NC(=O)N(C)C[C@@H]1OCc2ccccc2-c2c(n(C)c3ccccc23)C(=O)N([C@@H](C)CO)C[C@H]1C	16%
C[C@@H]1CN([C@@H](C)CO)C(=O)c2cccc(NS(=O)(=O)c3cccs3)c2O[C@@H]1CN(C)CC1CC1	18.4%
C[C@H](CO)N1C[C@H](C)[C@H](CN(C)Cc2ccccc2)Oc2ccc(NC(=O)CCCCCC(=O)Nc3ccccc3N)cc2C1=O	-61%
COc1ccc2c3c([nH]c2c1)[C@H](CO)N(Cc1ccccc1)CC31CCN(C(=O)c2ccccn2)CC1	-83.5% (active)
CNC[C@H]1OCCCC[C@@H](C)Oc2ccc(NC(=O)Nc3ccc(C(F)(F)F)cc3)cc2C(=O)N([C@H](C)CO)C[C@H]1C	-82.5% (active)
Cc1ccc(S(=O)(=O)N(C)C[C@@H]2OCCCC[C@@H](C)Oc3ccc(NS(=O)(=O)c4ccccc4)cc3C(=O)N([C@H](C)CO)C[C@@H]2C)cc1	-57.4%
COc1ccc(NC(=O)Nc2ccc3c(c2)C(=O)N([C@@H](C)CO)C[C@H](C)[C@H](CN(C)S(=O)(=O)c2ccccc2)OCCCC[C@@H](C)O3)cc1	-87.4% (active)
COc1ccc2c3c([nH]c2c1)[C@H](CO)N(S(=O)(=O)c1cn(C)cn1)CC31CCN(CC2CC2)CC1	1.53%
COCCNC(=O)C[C@@H]1C[C@@H]2c3cc(NS(=O)(=O)c4ccccc4)ccc3O[C@@H]2[C@H](CO)O1	18.7%
COCC(=O)Nc1ccc2c(c1)OC[C@H](C)N(Cc1ccccc1)C[C@H](C)[C@@H](OC)CN(C)C2=O	-12.2%
CCNC(=O)C[C@@H]1C=C[C@@H](NC(=O)C2CCOCC2)[C@@H](CO)O1	2.77%
COc1ccc2c3c(n(C)c2c1)[C@@H](CO)N(Cc1ccncc1)CC31CN(C(=O)Nc2cccc(F)c2)C1	-46.3%
COc1ccc2c3c([nH]c2c1)[C@H](CO)N(C(=O)Nc1ccc(F)cc1)CC31CCN(CC2CCOCC2)CC1	-81.3% (active)

SMILES	activity change
COc1ccc(S(=O)(=O)N2CCCCN3[C@H](CO)[C@@H](c4ccc(C#CC(C)C)cc4)[C@H]3C2)cc1	-38.8%
C[C@@H]1CCCCO[C@H](CN(C)CC2CCCCC2)[C@H](C)CN([C@H](C)CO)C(=O)c2cc(NC(=O)Nc3ccc(F)cc3)ccc2O1	-79.8%
C[C@H]1CN([C@@H](C)CO)C(=O)c2cccc(NC(=O)Nc3ccccc3)c2O[C@H]1CN(C)Cc1ccc(Oc2ccccc2)cc1	-12%
CO[C@@H]1CN(C)C(=O)c2cc(NC(=O)Nc3cc(F)ccc3F)ccc2OC[C@@H](C)N(C)C[C@H]1C	-36.8%
Cc1ccc(S(=O)(=O)N(C)C[C@@H]2OCc3ccccc3-c3c(n(C)c4ccccc34)C(=O)N([C@@H](C)CO)C[C@@H]2C)cc1	-89.8% (active)
COc1ccc(S(=O)(=O)N(C)C[C@@H]2OCCCC[C@H](C)Oc3ccc(NC(=O)Nc4ccccc4)cc3C(=O)N([C@@H](C)CO)C[C@H]2C)cc1	-79.2%
O=C(c1ccc(F)cc1)N1CC(=O)N2[C@H](C1)[C@@H](c1ccc(C#CC3CC3)cc1)[C@@H]2CO	-8.1%
CNC[C@@H]1Oc2cc(C#Cc3ccc(F)cc3)ccc2S(=O)(=O)N([C@@H](C)CO)C[C@H]1C	-62.7%
CC(C)NC(=O)N(C)C[C@@H]1OCCCC[C@@H](C)Oc2ccc(NC(=O)Cc3ccccc3)cc2C(=O)N([C@H](C)CO)C[C@H]1C	-13.3%
C[C@@H]1CN([C@H](C)CO)C(=O)c2cccc(NC(=O)c3cnccn3)c2O[C@@H]1CN(C)Cc1ccc(C(=O)Nc2ccccc2N)cc1	-88.3% (active)
COCC(=O)N1CCC2(CC1)CN(Cc1ccccc1Cl)[C@H](CO)c1c2c2ccc(OC)cc2n1C	-60.4%
CCCNC(=O)N1CCC2(CC1)CN(Cc1ccccc1)[C@H](CO)c1[nH]c3cc(OC)ccc3c12	-59.4%
COc1ccccc1NC(=O)N1CC(=O)N2[C@@H](CO)[C@H](c3ccc(C#CC4CC4)cc3)[C@@H]2C1	-3.54%
C[C@H]1CN([C@@H](C)CO)C(=O)c2ccccc2-c2ccccc2CO[C@H]1CN(C)C(=O)Nc1ccc(-c2ccccc2)cc1	-74.8%
CCC(=O)N1CCC2(CC1)CN(Cc1cc(F)ccc1F)[C@@H](CO)c1c2c2ccc(OC)cc2n1C	-73%
Cc1ccccc1S(=O)(=O)N1CC(=O)N2[C@H](CO)[C@H](c3ccc(C#CCN(C)C)cc3)[C@H]2C1	-1.17%
O=C(NCCN1CCCCC1)[C@@H]1N[C@@H]2c3ccc(-c4ccccc4)c(=O)n3C[C@@H]2[C@H]1CO	50.6%
COCC(=O)N1CC2(C1)CN(Cc1ccccc1F)[C@@H](CO)c1[nH]c3cc(OC)ccc3c12	-88.4% (active)
COCC(=O)N1CC2(C1)[C@H](c1ccc(-c3cccc(F)c3)cc1)[C@@H](CO)N2C(=O)COC	11.2%
Cc1ccc(S(=O)(=O)N[C@@H]2CC[C@@H](CC(=O)O)O[C@@H]2CO)cc1	10.2%
C[C@@H]1CCCCO[C@@H](CN(C)S(=O)(=O)c2cn(C)cn2)[C@H](C)CN([C@@H](C)CO)C(=O)c2cc(NC(=O)Nc3ccccc3)ccc2O1	-13.9%
C[C@@H]1CCCCO[C@@H](CN(C)C(=O)Nc2cccc3ccccc23)[C@H](C)CN([C@@H](C)CO)C(=O)c2cc(NS(=O)(=O)c3ccccc3)ccc2O1	-2.21%
